MbtI inh: blocks the Mycobacterium tuberculosis siderophore enzyme MbtI; P9WFX0; hit rate 0.89% among 100,000; purified MbtI enzyme, fluorescence intensity read-out; inhibition, % (concentration not given with the values); in the data active = inhibition mostly above about 56%, no sharp cut-off; inactive = mostly below about 77%
Target sequence (P9WFX0 whole entry, looked up): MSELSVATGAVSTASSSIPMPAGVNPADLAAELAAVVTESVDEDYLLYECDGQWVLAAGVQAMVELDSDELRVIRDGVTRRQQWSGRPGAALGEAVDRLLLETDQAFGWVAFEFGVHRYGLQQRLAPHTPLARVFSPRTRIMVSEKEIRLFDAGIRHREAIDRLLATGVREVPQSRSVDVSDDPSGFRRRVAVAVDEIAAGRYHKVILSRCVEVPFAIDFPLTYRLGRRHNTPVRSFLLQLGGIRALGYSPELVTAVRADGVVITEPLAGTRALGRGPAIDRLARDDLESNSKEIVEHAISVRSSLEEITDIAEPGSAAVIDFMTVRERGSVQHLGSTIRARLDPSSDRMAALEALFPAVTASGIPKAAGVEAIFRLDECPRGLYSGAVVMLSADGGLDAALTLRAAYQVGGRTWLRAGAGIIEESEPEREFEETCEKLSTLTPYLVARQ
Mtb MenB inh: blocks the Mycobacterium tuberculosis MenB enzyme; MenB enzyme assay, absorbance read-out; hit rate 0.43% among 100,000; P9WNP5; inhibition, % (test concentration not listed); in the data active = inhibition above about 21%, passing the limit was not always enough
Polio RdRp inh: inhibitors of poliovirus RNA polymerase binding and polymerization; poliovirus polymerase elongation, fluorescence polarization; active compounds read low; AID 588519; % elongation, % (compound at 16.7 µg/mL); hit rate 0.66% among 150,000; P03300; in the data active = % elongation below about 90%
The depositor's hits bear a star; x = no result shown. Sampled rows, rich in hits. Any-hit rate of the full collection: about 1.5%.

SMILES	MbtI inh	Mtb MenB inh	Polio RdRp inh
C=CCc1ccc(OC(C)C(=O)NC(=O)NC)c(OC)c1 (stereo not given)	10	-9	104
Nc1sc(=S)nc2ccccc12	52*	-99	97
CCCN=c1ssc(=O)n1CCC	67*	0	91
CCc1cc(Cl)n2c(nc3ccccc32)c1C#N	74	-8	106
Cc1ccc(N(O)S(=O)(=O)c2ccc(C)cc2)cc1	65*	18	107
O=C(CCN1CCOCC1)c1ccc(Br)cc1	x	3	99
Cc1ccc(C)c(C(=O)NCC(C)C)c1	-18	-2	101
CCC(=O)N(c1nnc(SCc2cc(=O)n3c(C)csc3n2)s1)C1CC1	19	-26	99
CCOC(=O)c1cc(C)[nH]c(=O)n1	79	1	100
O=C1CSC(=S)N1CCc1ccc(Cl)cc1	-4	-21	105
COc1ccccc1Oc1c(F)c(F)nc(N2CCCCC2)c1F	5	13	102
CCOC(=O)c1c(NC(=O)c2cc(CC(C)C)on2)sc(C(C)=O)c1C	x	x	81*
O=C(O)c1cccnc1SCC(=O)N1c2ccccc2CCc2ccccc21	19	-21	104
CCC(=O)/C=C(\O)c1ccc(Br)cc1	x	-5	115
O=C1c2ccccc2C(=O)C1(O)N1CCOCC1	2	19	34*
O=C(CSc1nncc(=O)[nH]1)Nc1cccc(Cl)c1	73*	-51	101
N#CCn1ccn(-c2ccc(F)c(Cl)c2)c(=O)c1=O	-9	-13	103
CC(C)COc1ccc(C(=S)N2CCCCC2)cc1	54*	-12	103
COc1ccccc1-n1cc(C(=O)c2ccccc2O)cc(C#N)c1=O	96*	-20	113
COc1ccc(NC(=O)c2oc3ccccc3c2NC(=O)Cc2coc3c(C)c(C)ccc23)cc1	x	x	-10*
CC1SC(/N=C/c2ccc(F)cc2)=NNC1=O (stereo not given)	x	-13	105
N#CC(NC(=S)Nc1cccc(Cl)c1)c1ccccc1 (stereo not given)	4	-15	98
CCOC(=O)CCn1cc(/C=C(\C#N)C(N)=S)c(-c2ccccc2)n1	51	-53	89*
COc1cccc(C2NS(=O)(=O)N=C3CCCCCN32)c1OC(F)F (stereo not given)	3	-13	103
CCN(CC)c1ccc(C2C(C#N)=C(N)N(c3cccc(C)c3)C3=C2C(=O)CCC3)cc1 (stereo not given)	21	1	101
SMILES	MbtI inh	Mtb MenB inh	Polio RdRp inh
CCc1c(C)sc(NC(=O)C2CC3CCC2C3)c1C(=O)OC (stereo not given)	x	-8	88*
CC(C)c1cc(NC2CCCC2)n2c(nc3ccccc32)c1C#N	-5	3	101
COc1ccc(NC(=O)c2ccco2)cc1NC(=O)c1ccc(C)c(C)c1	x	x	104
CC1CN(C(=O)NCc2ccccc2)c2ccccc2S1 (stereo not given)	-3	7	100
COC(=O)c1ccn(-c2nc(-c3cccs3)cc(C(F)(F)F)n2)n1	79	-30	105
O=S1(=O)N=CNc2ccc(S(=O)(=O)Nc3ccccc3)cc21	-3	-5	101
O=C(O)c1ccc(NC(CC(=O)c2ccc(Cl)cc2)c2ccccc2)cc1 (stereo not given)	12	-14	102
N#Cc1cnn(-c2ccc(F)c(Cl)c2)c1N	0	6	100
CN1C(=O)/C(=C/c2cn(CC(=O)N3CCCC3)c3ccccc23)C(=O)NC1=S	-8	-5	99
CCOc1nc(NCCO)nc(NCCC2=CCCCC2)n1	5	15	101
N#CCSc1nc2ccc(Cl)cc2[nH]1	53*	3	102
CC1(C)CC(=O)C2=C(C1)Nc1[nH]n(-c3ccccc3)c(=O)c1C2c1ccco1 (stereo not given)	x	3	103
CC(=O)NC(NC(C)=O)c1ccc2c(c1)OCO2	-5	31*	102
O=C1CCCC/C1=C/NC1CCCCC1	2	x	99
Cc1nc(-c2ccc(C(=O)O)cc2)cs1	20	28*	103
CCOC(=O)c1c(-c2cccs2)csc1NC(=O)COC(=O)c1cc2c(s1)CCC2	-41	-10	102
Cc1ccc(NC(=O)COC(=O)c2c(C)nsc2N)cc1C	6	-17	104
CC(C)=CC[C@@H](O)C1=CC(=O)c2c(O)ccc(O)c2C1=O	-22	x	46*
Cc1nc(N2CCCCC2)c(C#N)c2c1COC(C)(C)C2	-313	-13	101
O=C1COc2ccc(-c3csc(=Nc4ccc(F)cc4)n3/N=C/c3ccc(O)c(O)c3)cc2N1	6	-60	83*
Cc1[nH]c2ccccc2c1SCCNC(=O)C(C)(C)C	1	-22	102
O=C(Nc1ccc(NC(=O)c2cccnc2)cc1)c1cccnc1	-7	x	105
CN1CCc2nc3sc(C(=O)Nc4ccccc4C(F)(F)F)c(N)c3cc2C1	x	x	31*
NC(=S)c1ccccn1	10	-30	20*
Cc1ccc(-n2c(SC3CCCC3=O)nnc2-c2ccncc2)cc1C (stereo not given)	-15	-18	101
SMILES	MbtI inh	Mtb MenB inh	Polio RdRp inh
O=C(CC(=O)Nc1ccccn1)Nc1ccc2nc3n(c(=O)c2c1)CCCCC3	18	8	101
COc1cccc(NC(=O)CCSc2nc(-c3ccco3)cc(C(F)(F)F)n2)c1	x	x	90*
CCOC(=O)c1c(S(=O)(=O)N(C)c2ccc(C)cc2)c(C)n(C)c1C	-14	11	101
O=C1C2CCCN2C(=S)N1C1CCCCC1 (stereo not given)	4	31	102
O=C(O)CCN1C(=O)Cc2ccccc2C1=O	6	-25	22*
CCCn1c(CCC(=O)Nc2cc(C(=O)OC)cc(C(=O)OC)c2)nc2cccnc21	x	x	105
CC(C)(C)NC(=S)N/N=C1/CCCc2occc21	19	-69	100
O=C1C(SCCO)=C(SCCO)C(=O)c2ccccc21	91*	20	99
CCN(CC)c1ccc(NC(=O)Cn2cc3c(n2)CCCC3)c(C)c1	x	x	106
Cc1ccc(-n2c(N)c(C(N)=O)sc2=S)cc1C	94*	-12	98
CN1/C(=N\O)c2cccc3cccc1c23	81*	-70	96
N#CC(C(=O)CN1CCOCC1)c1ccccc1 (stereo not given)	3	-4	104
Cc1ccc(C(=S)N2CCOCC2)cc1	97*	1	98
O=C(CN1C(=O)CSC1=O)CN1C(=O)CSC1=O	-1	-20	102
CCC(C)c1c(O)[nH]c(=S)[nH]c1=O (stereo not given)	19	-1	100
COC(=O)Cn1c(C(=O)OC)cc2c1ccn2-c1ccc(F)cc1	89	8	101
Cc1cc(Cl)c(Cl)cc1S(=O)(=O)n1cccn1	-10	-11	102
Cc1cc(C)n2nc(S(=O)(=O)Nc3ccccc3C)nc2n1	x	-8	108
Cc1ccc(/C=C(\C#N)C(=O)NC2CCCCCC2)o1	-4	-66	104
Cc1c(OCc2ccc(Cl)cc2Cl)ccc2c1OC(C)(C)CC2=O	-15	-5	102
CC1=NNC(=O)/C1=C/c1ccc(-c2ccc(Cl)cc2)o1	2	-5	104
CCOc1nc(NCc2ccco2)nc(N2CC3CC(C2)c2cccc(=O)n2C3)n1 (stereo not given)	21	39*	101
COc1ccc(C(=O)Nc2nonc2NC(=O)c2ccc(OC)cc2)cc1	-15	-4	103
OC(CN1CCOCC1)Cn1c2c(c3ccccc31)CCCC2 (stereo not given)	-35	x	101
COc1ccc(CCNC(=O)c2ccc3c(c2)N(Cc2cccc(C)c2)C(=O)c2ccccc2S3(=O)=O)cc1OC	x	x	82*
Cc1nn(-c2ccccc2)c(Cl)c1C1N2CCCN1CC2 (stereo not given)	3	33*	102
